In PubChem BioAssay (NCI):
The panel holds about 83,000 compounds, 20% with a hit somewhere; the sample as a whole holds those more often.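 Single-dose data. Exposure time 48 hours. Values below 10 considered active.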 A number with no mark means an inactive call. The source made the active and inactive calls.

Each compound was assayed on MDA-MB-468 breast (assay: NCI-60 one-dose screen, 48 h (100 = growth as untreated, 0 = no growth, -100 = all killed)). Conditions: 10 µM unless noted.
Compound CCOC(=O)c1c(C)n(Cc2ccccc2)c2cc(CN(C)C)c(O)cc12 has a growth of 73.9%.
In the case of N#Cc1c(-n2c(Br)c(Br)c3cc(Br)ccc32)[nH]c2c(Br)cc(Br)cc12, the growth is reported as -16.3% (active).
COc1ccccc1N1CCN(CCc2c[nH]c3cc4c(cc23)OCO4)CC1 was tested, and the growth was 90%.
Nc1ncnc2n[nH]nc12 showed a growth of 51.6%.
c1cnc2[nH]cc(-c3csc(-c4cn(CCCCN5CCOCC5)c5ccccc45)n3)c2c1 was tested, and the growth was 35.1%.
With O=C(CCc1ccco1)NC1CCN(CC2(c3ccc(Cl)cc3)CCC2)CC1 the growth was -11.5% (active).
With CC[C@]12C=CCN3CC[C@@]4(c5ccc(OC)cc5N(C)[C@H]4[C@@](O)(C(=O)OC)[C@@H]1OC(=O)CCCC[P+](c1ccccc1)(c1ccccc1)c1ccccc1)[C@@H]32 the growth was -63.9% (active).
In the case of CC1=C(C)C(=O)O[C@@H]([C@](C)(O)[C@]2(O)CC[C@@]3(O)[C@@H]4C[C@H]5O[C@]56CC=CC(=O)[C@]6(C)[C@H]4CC[C@]23C)C1, the growth is reported as -26.3% (active).
Cc1cccc(N(C)c2cccc3c2C(=O)[Se]C3)c1C showed a growth of 16.9%.
COC(=O)[C@H](Cc1ccccc1)NC(=O)c1csc([C@@H](C[C@H](C(C)C)N(C)C(=O)[C@@H](NC(=O)[C@H]2CCCN2C)C2CC2)OC(C)=O)n1 was tested, and the growth was -5.59% (active).
Cc1ccccc1NC(=NCCCN1CC1)Nc1ccccc1C gave a growth of 54.7%.
N#CC1C(C#N)C2CCC1C1C2N1c1ccccc1 (stereo not drawn) showed a growth of 102%.
In the case of C[C@@]12CCCc3coc(c31)C(=O)c1cc3c(cc12)C(=O)C1=C(NCCS1(=O)=O)C3=O, the growth is reported as -65.6% (active).
